Laboratory results published in PubChem BioAssay (Tox21).
Active and inactive are the calls of the source. Calls come from the whole dose curve; as a rule, active = well fitted activation curve with a large enough effect in the repeat runs; inconclusive = weak or mixed curves; inactive = flat fitted curve, though single readings scatter.

assay: Caspase-3/7 induction in CHO-K1 cells by small molecules, qHTS assay (AID 1346980); settings: CHO-K1 caspase-3/7 induction, Caspase-Glo luminescence, 17 h; series mostly up to 92.4 µM; caspase-3/7 activation: at the top concentration; note: nearly all actives have a fitted effect of over 15% in size
Excerpt: National Center for Advancing Translational Sciences [NCATS]
NIH Chemical Genomics Center [NCGC]
U.S. Environmental Protection Agency [EPA]
National Institutes of Environmental Health Sciences [NIEHS]
National Toxicology Program [NTP]
Apoptosis is a process of programmed cell death and plays a central role in the development of multicellular organisms. It is a highly regulated process and induces cell death by activating caspases, which are the members of cysteine aspartic acid-specific protease (caspase) family. Caspases involved in apoptosis are classified by their mechanism of action as initiator caspases (caspase-2, -8, -9 and -10) and executioner caspases (caspase-3, -6, and -7). Inhibition of apoptosis results in number of cancers, autoimmune diseases, inflammatory diseases and viral infection. To identify small molecule compounds that induce apoptosis, a homogeneous, luminescent Caspase-Glo 3/7 assay was used. Wild type CHO-K1 cells were used to screen Tox21 libraries for identifying caspase-3/7 activity inducers.
CHO-K1 cells were dispensed at 1,500 per well in 5uL of culture medium into white solid bottom 1536-well plates (Corning Life Sciences, Corning, NY) using a Multidrop Combi (Thermo Scientific, Waltham, MA) dispenser. The assay plates were incubated at 37 C and 5% CO2 for 5hr, and then 23nL of compounds dissolved in DMSO and positive control were transferred using a Pintool station (Wako, San Diego, CA). The assay plates were incubated at 37C and 5% CO2 for 17hr. For caspase-3/7 activity read, 4uL of Caspase-Glo 3/7 reagent (Promega Corporation, Madison, WI) was added to each well of the assay plates using Flying Reagent Dispenser (FRD, Aurora Discovery, San Diego, CA) and incubated the assay plates at room temperature for 30min. The luminescence signal was quantified using a ViewLux plate reader (Perkin Elmer, Shelton, CT).
% is set by controls: 0 for no effect and ±100 for the full control effect; potency is the fitted concentration of half-maximal effect.

SMILES	caspase-3/7 activation	Potency
O=[N+]([O-])c1cc(Cl)ccc1Cl	1.22% (inactive)	–
COC[C@H](C)N(C(=O)CCl)c1c(C)csc1C	-1.6% (inactive)	–
ClC(Cl)=C(Cl)Cl	0.838% (inactive)	–
Oc1c(Br)c(Br)c(Br)c(Br)c1Br	0.329% (inactive)	–
CCOP(=S)(OCC)OC(Cl)C(Cl)(Cl)Cl (stereo not given)	0.374% (inactive)	–
[Cd+2].[Cl-].[Cl-]	–	inactive
c1ccc(Nc2ccc3ccccc3c2)cc1	–	inactive
CCc1ccccc1C	-1.03% (inactive)	–
CN(C)C1CSSSC1	-1.89% (inactive)	–
CC(=O)C(Cl)(Cl)Cl	0.289% (inactive)	–
COc1cc(N)c(Cl)cc1C(=O)NC1CN2CCC1CC2 (stereo not given)	-0.0677% [at 42.5 µM] (inactive)	–
NNC(=O)c1ccccc1	-2.16% (inactive)	–
O=C(Cl)c1ccc(Cl)cc1	0.335% (inactive)	–
Oc1ccc(C(=C(Cl)Cl)c2ccc(O)cc2)cc1	-0.733% (inactive)	–
BrCBr	0.128% (inactive)	–
CCCSP(=O)(OCC)SCCC	1.73% (inactive)	–
CCCCCCCCCCCCCCCC[n+]1ccccc1	–	inactive
CCCN(CCC)CCc1c[nH]c2ccccc12	-0.028% (inactive)	–
Oc1ccc(I)cc1	-0.899% (inactive)	–
Cc1cc(C(F)(C(F)(F)F)C(F)(F)F)ccc1NC(=O)c1cccc(I)c1C(=O)NC(C)(C)CS(C)(=O)=O	-1.56% [at 42.5 µM] (inactive)	–

SMILES	caspase-3/7 activation	Potency
c1ccc2cc3c(cc2c1)-c1cccc2cccc-3c12	0.208% (inactive)	–
Oc1c(Cl)c(Cl)cc(Cl)c1Cl	-3.27% (inactive)	–
O=C(O)c1cc[c]([Hg][Cl])cc1	-6.55% (inactive)	–
CCSC(C)CC1CC(=O)C(/C(CC)=N/OC/C=C/Cl)=C(O)C1 (stereo not given)	-0.426% [at 42.5 µM] (inactive)	–
CCS(=O)(=O)c1cccnc1S(=O)(=O)NC(=O)Nc1nc(OC)cc(OC)n1	-0.226% (inactive)	–
N#Cc1ccccc1N	1.58% (inactive)	–
BrC(Br)Br	0.137% (inactive)	–
Oc1cc(Cl)c(Cl)c(Cl)c1	-1.39% (inactive)	–
O=C(CCl)C(Cl)Cl	-2.79% (inactive)	–
CCCCCCCCCCCCCCCC[N+](C)(C)C	–	inactive
Nc1ccccc1C(=O)OC/C=C/c1ccccc1	-0.727% (inactive)	–
N#CSCSC#N	–	inactive
CC1(C)C(/C=C(\Cl)C(F)(F)F)C1C(=O)OC(C#N)c1cccc(Oc2ccccc2)c1 (stereo not given)	-0.409% (inactive)	–
Oc1ccccc1Br	0.546% (inactive)	–
CCOC(=O)CC(=O)CCl	1.76% (inactive)	–
COCC(=O)N(c1c(C)cccc1C)[C@H](C)C(=O)OC	0.251% (inactive)	–
CC(=O)O[C@H]1CC[C@@]2(C)C(=CC[C@@H]3[C@@H]2CC[C@]2(C)C(=O)CC[C@@H]32)C1	-1.2% (inactive)	–
COC12CC[C@@]3(C[C@@H]1C(C)(O)C(C)(C)C)[C@H]1Cc4ccc(O)c5c4[C@@]3(CCN1CC1CC1)[C@H]2O5 (stereo not given in full)	–	48.2 µM (active)
C=CCC1=C(C)C(OC(=O)C2C(C=C(C)C)C2(C)C)CC1=O (stereo not given)	5.94% (inactive)	–
CC(=O)[O-].CC(=O)[O-].O.O.[Cd+2]	-5.81% (inactive)	–
